Pf growth 96h – P. falciparum growth inhibition at 96 hours; P. falciparum luciferase reporter growth, 96 h; Potency, µM (series often up to 28.7 µM), for inactives: top-dose activity change, negative = inhibition, usual class: inhibitors; 320,000 tested, 6.9% active; note: potency is the fitted concentration of half-maximal effect
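Luminescence readout: decreased luciferase signal marks inhibited growth of reporter-expressing P. falciparum in infected red cells (2% hematocrit, 0.05% parasitemia final), exposed to compound two generations (96 h, 37 C, 5% CO2).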
Sm TGR block – blocks Schistosoma mansoni thioredoxin glutathione reductase. Q962Y6. purified TGR, DTNB reduction, TNB absorbance 405 nm. Potency, µM (highest dose often 114 µM), inactives show at the top dose activity change, negative = inhibition, most hits filed as inhibitors. 360,000 tested, 3% active. AID 485364; note: potency is the fitted concentration of half-maximal effect; nearly all actives have a fitted effect of over 60% in size
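TGR 20 nM + NADPH 100 uM (dispensed conc.), cpd preinc 15 min RT; start with NADPH (500 uM addition) then DTNB (15 mM addition). Kinetic TNB absorbance, 405 nm filter. Four-parameter Hill fit across titration.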
HCMV inh – human cytomegalovirus inhibition | HFF cells, HCMV-luciferase reporter, 72 h; hits give low values | activity change, negative = inhibition, % at 57.5 µM | 410,000 tested, 4.5% active | AID 1259415; in the data active = activity change below about -60%; inconclusive = no clear call, values can overlap the other calls; inactive = above about -39%
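Screen run at 2 compound doses on HFFs infected with reporter HCMV, MOI 1 PFU/cell. Luciferase activity from cell lysates at 72 h post infection gave inhibition relative to buffer-only and Salinomycin wells.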
Pf growth 48h – P. falciparum growth inhibition at 48 hours (one generation); 310,000 tested, 5.9% active; P. falciparum luciferase growth in erythrocytes, 48 h; Potency, µM (series often up to 28.7 µM), for the others: at the highest dose activity change, negative = inhibition, hits mostly inhibitors; note: potency is the fitted concentration of half-maximal effect
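Luciferase-expressing parasites in RBCs, 2% Hct / 0.1% parasitemia final; RPMI 1640 + 0.5% Albumax; 37 C, 5% CO2, one generation; luminescence read-out, lower signal = inhibition.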
FBPA Giardia inh – Giardia lamblia aldolase inhibition. AID 2451. Potency, µM (titrated, usually from 59.6 µM), without a hit: at the top dose activity, negative = inhibition, hits mostly inhibitors. purified Giardia FBPA. 290,000 tested, 0.71% active. A8B2U2; note: potency is the fitted concentration of half-maximal effect; nearly all actives have a fitted effect of over 55% in size
Target sequence (A8B2U2 whole entry, looked up): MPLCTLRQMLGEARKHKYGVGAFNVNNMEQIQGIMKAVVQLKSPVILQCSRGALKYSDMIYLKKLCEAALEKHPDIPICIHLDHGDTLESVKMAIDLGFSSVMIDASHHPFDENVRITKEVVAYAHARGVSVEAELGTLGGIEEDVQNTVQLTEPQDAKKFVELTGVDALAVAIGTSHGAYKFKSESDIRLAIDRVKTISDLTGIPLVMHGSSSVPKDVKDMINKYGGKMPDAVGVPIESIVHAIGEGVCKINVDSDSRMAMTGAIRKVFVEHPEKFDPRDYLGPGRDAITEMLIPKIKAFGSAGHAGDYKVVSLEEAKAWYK
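Giardia FBPA (40 nM reagent) was preincubated 10 min at RT with compound (up to 57.5 uM final), then substrate plus GAPDH/TPI/NAD/arsenate coupling system with diaphorase/resazurin was added; resorufin fluorescence (525/598 nm) was read after 20 min.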
* marks the source's active call; other numbers are inactive results; ? = inconclusive; nt = no result given; ! = a repeat was not active; [ ] = remark or other dose. Most compounds without a hit are left out; they make up all but 14% or so of the library. Unless noted, calls come from the whole dose curve; as a rule, active = well fitted curve in the direction sought with a large enough effect; inconclusive = small, poorly fitted or top-dose-only effect, or another doubt; inactive = no such curve, though single readings can be large; an effect the other way counts as inactive or inconclusive. % is set by controls: 0 for no effect and ±100 for the full control effect.

SMILES	Pf growth 96h	Sm TGR block	HCMV inh	Pf growth 48h	FBPA Giardia inh
O=C(NCc1ccccc1F)C1CCCN1C(=O)Nc1ccc(F)cc1 (centres undefined)	0%	-2%	31	6%	2%
Cc1cccc(-c2nc3c4ccccc4nc(N4CCN(c5ccccc5F)CC4)n3n2)c1	nt	-1%	7	nt	nt
Cc1cc(C(F)F)n2nc(C(=O)Nc3c(C)cccc3C)nc2n1	nt	3%	15	nt	nt
CC(=O)OCC(=O)C1(O)CCC2C3CC(C)C4=CC(=O)C=CC4(C)C3C(O)CC21C (centres undefined)	nt	nt	38	nt	nt
COC(=O)C1=C(O)/C(=C\c2ccc(OCC(=O)Nc3ccccc3)cc2)N=C1C	27%	2%	-23	-4%	nt
CC(/C=C/c1ccccc1)=N\NC(=S)NC(C)C	4.7µM*	2%	-29	-23%	0%
O=C(NCc1ccccn1)c1ccc(Cl)c(S(=O)(=O)Nc2ccccc2C(=O)NCc2ccccn2)c1	9.3µM*	6%	-15	12µM*	1%
O=C(NCCCc1nc2ccccc2n1Cc1cccc(Cl)c1)c1ccco1	nt	-18%	-76*	nt	nt
COc1ccc(CN2CCN(S(=O)(=O)c3ccc(F)cc3)CC2)cc1OC	nt	-8%[11.4 µM]	-60*	nt	-25%
O=C(CN1C(=O)NC2(CCCC2)C1=O)NCCc1ccc(F)cc1	nt	nt	36	nt	nt
c1cncc(Nc2c3ccccc3nc3ccccc23)c1	4%	-3%	-86*	?	0%
Cc1cc(S(=O)(=O)NCCN2CCOCC2)ccc1Cl	-3%	-13%	-5	nt	2%
COc1ccc(C)cc1S(=O)(=O)N1CCN(C(=O)c2ncoc2-c2cccc(C)c2)CC1	0.93µM*	-17%	-7	1%	8%
O=C(c1cnc2n(c1=O)CCS2)N(c1ccccc1)C1CCCCC1	6.6µM*	-12%	15	?	-2%
Cc1cc(C)c(S(=O)(=O)N[C@H]2CC[C@@]34CCCN3C(=O)CCC[C@H]4[C@H]2Cc2ccccc2)c(C)c1	nt	nt	-22	nt	nt
CN(C1CCCCC1)S(=O)(=O)c1ccc(C(=O)O)cc1	12µM*	2%	15	nt	22%
CC(C)COc1ccc(CNC(=S)NCc2ccccc2)cc1	33%	5%	-82*	40%	-1%
Cc1ccc(S(=O)(=O)c2cc(O)ccc2O)cc1C	23%	4µM*	-28	12%	-10%
Nc1nc(-c2ccccc2)c(CC(=O)O)s1	nt	nt	15	nt	nt
COCCSc1nnc(NC(=O)C2CC(=O)N(C3CCCC3)C2)s1 (centres undefined)	10%	6%	-33	-8%	-5%
CCN1CCCC1CNC(=O)c1cc(COc2ccc(C)c(C)c2)on1 (centres undefined)	13µM*	-26%	16	-25%	-17%
O=c1[nH]c2ccccc2c(O)c1O	10µM*	?	?	13µM*	4µM*
Cc1ccc(OCC(=O)Nc2cc(S(=O)(=O)N3CCOCC3)ccc2Cl)c([N+](=O)[O-])n1	-1%	-2%	-24	78%	-1%
Oc1ccc(/C=N/N2CCN(C3c4ccccc4-c4ccccc43)CC2)cc1O	?	10µM*	-27	?	-16%
Oc1ccc(COCc2ccccc2)c2cccnc12	4.1µM*!	35µM*	-99*	3.3µM*	13%
SMILES	Pf growth 96h	Sm TGR block	HCMV inh	Pf growth 48h	FBPA Giardia inh
Cc1nnc(SCC2=C(C(=O)O)N3C(=O)C(NC(=O)Cc4ccccc4)C3SC2)s1 (centres undefined)	-14%	13µM*	0	-20%	nt
COC(=O)[C@@H]1CC(=O)N[C@@H]1c1ccc(OC(C)C)c(OC)c1	nt	nt	-17	nt	nt
O=C(CCn1c(=O)c2sccc2n(Cc2cccc(F)c2)c1=O)NCc1ccc2c(c1)OCO2	nt	1%	-28	nt	nt
COc1ccc(C2CC(c3cccs3)=NN2C(=O)CSc2nc(=O)n3ccc(C)cc3n2)cc1 (centres undefined)	?	-20%	nt	12µM*	nt
CCc1ccc(Nc2n[n+](-c3ccccc3)c(/C=C/c3ccccc3)s2)cc1	1.2µM*	-2%	nt	?	-2%
Cc1ccc(NC(=O)C2CCCN2S(=O)(=O)c2ccc3nc(-c4ccccc4)[nH]c3c2)cc1F (centres undefined)	nt	-1%	-84*	nt	nt
COc1ccccc1NS(=O)(=O)c1cccc2nsnc12	?	2%	?	-3%	-25%
CC(N)Cc1c[nH]c2ccc(O)cc12 (centres undefined)	nt	nt	-6	nt	4µM*
CN1CCN(C(=O)CCCN2C(=O)/C(=C/c3ccc(Cl)cc3)SC2=S)CC1	10µM*	-4%	nt	?	nt
O=C(Nc1ccc(Cl)c(Cl)c1)Nc1cc(S(=O)(=O)N2CCOCC2)ccc1N1CCCC1	-2%	1%	-68*	3%	1%
COc1ccc([C@H]2NC(=O)C[C@H]2C(=O)N2CCOCC2)cc1	nt	nt	-15	nt	nt
COc1ccc(CCNC(=O)Cc2ccsc2)cc1	-16%	5%	16	13%	nt
O=C(/C=C/c1ccc(-c2ccccc2)o1)c1ccccc1	22%	?	6	145%	-25%
CCN(CC)c1ncnc2scc(C3COc4ccccc4O3)c12 (centres undefined)	-19%	-1%	?	8.3µM*	9%
Cc1ccc(NC(=O)CSc2nnc(CNC(=O)c3ccco3)n2C)cc1C	13µM*	-6%	-10	-8%	nt
CCOc1ccccc1N(CC(=O)Nc1cccnc1)S(=O)(=O)c1ccc(C)cc1	38%	9%	-28	?	0%
COc1ccccc1OC(C)C(=O)N1CC(=O)Nc2ccccc21 (centres undefined)	21%	-6%	-72*	22%	-3%
CCN(Cc1ccccc1)C(c1ccccn1)c1nnnn1C(C)(C)CC (centres undefined)	23%	2%	-1	?	-6%
CCOC(=O)C1=C(N)Oc2ccc3ccccc3c2C1c1cccnc1 (centres undefined)	9.3µM*	4%	-9	?	0%
O=C(c1csc2c1CCCC2)N1CCN(c2cccc(C(F)(F)F)c2)CC1	nt	-23%	13	?	-7%
COc1ccc(OCC(=O)Nc2c(C(=O)N3CCN(c4ccccc4)CC3)oc3ccccc23)cc1	nt	-6%	-33	nt	nt
O=C(O)CC1(c2ccccc2)C(=O)c2ccccc2C1=O	-6%	17%[11.4 µM]	3	nt	2%
